The campaign covered roughly 320,000 compounds. About 2,800 (0.88%) were called active.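 How the source made its calls: active means inhibition above the mean inhibition of all tested compounds plus 3 SD, computed separately for each screening campaign (cut at about 15% in these data); inactive means the rest.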 Many of the other results were omitted from the sample, so actives are more common in it than they were.
Molecular target: Serine/threonine-protein phosphatase PP1-alpha catalytic subunit (Homo sapiens) (UniProt P62136)
Assay: PP1-alpha phosphatase inhibitors, primary screen, counter-screen for PP5 inhibitor project, biochemical, fluorescence, OMFP substrate, single point (AID 2235)
Conditions: purified PP1alpha, at 6.7 µM, active compounds read high

Sequence of Serine/threonine-protein phosphatase PP1-alpha catalytic subunit (Homo sapiens) (P62136 whole entry, looked up): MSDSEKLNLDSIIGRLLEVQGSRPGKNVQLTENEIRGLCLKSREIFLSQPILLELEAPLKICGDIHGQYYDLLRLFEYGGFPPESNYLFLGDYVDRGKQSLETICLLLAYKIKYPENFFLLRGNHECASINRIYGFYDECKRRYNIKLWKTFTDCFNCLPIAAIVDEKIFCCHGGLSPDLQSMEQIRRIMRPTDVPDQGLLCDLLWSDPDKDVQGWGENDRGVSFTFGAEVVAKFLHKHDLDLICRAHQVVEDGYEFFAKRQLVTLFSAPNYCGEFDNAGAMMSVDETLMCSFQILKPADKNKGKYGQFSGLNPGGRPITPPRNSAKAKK

Compound	inhibition
CCn1c(=O)c(C(=O)NCc2ccc3c(c2)OCO3)c(O)c2ccccc21	-4.95% (inactive)
CC(C)c1ccc(N(C(=O)c2ccco2)C(C(=O)NC2CCCC2)c2cccnc2)cc1 (stereo not given)	4.81% (inactive)
O=C1/C(=C/c2cccs2)CCC1C1CCCC1 (stereo not given)	-2.41% (inactive)
CN1OC(COC(=O)c2ccc(Cl)cc2)CC1c1ccccc1 (stereo not given)	1.23% (inactive)
O=C(O)c1cccc(NC(=O)c2cc(-c3cccc(Cl)c3)nc3ccccc23)c1	8.21% (inactive)
CCn1c(SCC(=O)Nc2cc(C)ccc2C)nnc1-c1cnccn1	20.4% (active)
Cc1cc(C(=O)OCC(=O)NCc2ccco2)c(C)n1-c1ccccc1	-0.54% (inactive)
Cc1ccc(-c2cnc(NC(=O)CCC(=O)N(C)Cc3ccccc3)n2C)cc1	-3.93% (inactive)
CC1CCCCN1S(=O)(=O)c1ccc(S(=O)(=O)N(CC(=O)Nc2ccccc2)Cc2cccs2)cc1 (stereo not given)	3.05% (inactive)
CCNC(=O)NC(=O)C(C)OC(=O)c1cc(S(=O)(=O)N2CCCCCC2)ccc1OC (stereo not given)	1.67% (inactive)
COc1ccc2nc(NC(=O)c3ccc(Br)s3)sc2c1	3.31% (inactive)
CCS(=O)(=O)C1=NSC2=NC(=O)/C(=C\c3ccc(OS(=O)(=O)c4ccccc4)cc3)C(=N)N21	1.95% (inactive)
Cc1nnc(NC(=O)CCC(=O)N2CCC(C)CC2)s1	-0.54% (inactive)
Cc1cc(C)n(C(=O)c2ccc(S(=O)(=O)N3CCCC3)cc2)n1	2.03% (inactive)
Cc1ccc(N=C2NC(=O)/C(=C/C=C/c3ccco3)S2)cc1C	16.1% (active)
Cc1nccc(-c2ccc(-n3c(C)ccc3C)cc2)n1	-1.67% (inactive)
N#Cc1c(-c2ccccc2)nc(SCc2cccc(C(F)(F)F)c2)[nH]c1=O	22.1% (active)
Nc1ncnc(Nc2cccc(Cl)c2Cl)n1	-0.33% (inactive)
CCCCCCCC[n+]1cccc(C(=O)N2c3c(nc(N)[nH]c3=O)NC(C)C2C)c1 (stereo not given)	-2.25% (inactive)
O=C(c1cn(-c2ccccc2)nc1-c1cccnc1)N1CCN(S(=O)(=O)c2ccccc2F)CC1	-1.36% (inactive)
O=C(Nc1ccc(C(=O)N2CCOCC2)cc1)Nc1cccc(C(F)(F)F)c1	0.27% (inactive)
Cc1ccc([C@@H]2CC=C(C(=O)O)[C@H](c3cccc(Cl)c3)N2S(=O)(=O)c2ccc(C)cc2)cc1	5.69% (inactive)
CCN(CC)Cc1c(C(=O)N/N=C/c2cccc(OCc3ccc(F)cc3)c2)nnn1-c1nonc1N	-5.41% (inactive)

Compound	inhibition
COc1cc(OC)c(/C=N/NC(=O)c2ccc([N+](=O)[O-])cc2)cc1Br	-0.65% (inactive)
Cc1onc(-c2ccccc2Cl)c1C(=O)N(Cc1ccc(N(C)C)cc1)C(C)C	0.01% (inactive)
Cc1cc(-c2csc(N)n2)c(C)n1-c1ccccc1	25.1% (active)
COc1ccccc1N1CCN(S(=O)(=O)c2ccc3c(c2)NC(=O)CS3)CC1	5.88% (inactive)
Cc1ccc(OCC(=O)Nc2ccc(-c3nc4ncccc4o3)cc2)cc1	0.81% (inactive)
O=C(Nc1nc(-c2ccco2)c(-c2ccco2)s1)c1ccco1	26.9% (active)
Cc1ccc(NC(=O)CSc2nnc(COc3ccccc3C)o2)cc1	-4.67% (inactive)
Cc1ccc(C(=O)NNC(=O)c2cc3cc4ccccc4nc3s2)cc1	15.8% (active)
CCc1ccc(Nc2n[n+](-c3ccccc3)c(-c3cccc(Cl)c3Cl)s2)cc1	14.2% (inactive)
O=Cc1c(Cl)cccc1Cl	-3.41% (inactive)
CCOC(=O)c1cc(-c2ccc(F)cc2)n(CC(=O)NCc2ccccn2)c1C	-3.29% (inactive)
Cc1cc(C(=O)CCl)c(C)n1CC1COc2ccccc2O1 (stereo not given)	-1.57% (inactive)
COc1cc(-c2nn3c(-c4cccc(C)c4)nnc3s2)cc(OC)c1OC	7.7% (inactive)
CCOC(=O)COn1c(=O)c(-c2ccc(OCC)cc2)[n+]([O-])c2ccccc21	-1.29% (inactive)
CC(C)Cn1c(N)c(C(=O)COC(=O)CN2C(=O)C3CC=CCC3C2=O)c(=O)n(C)c1=O (stereo not given)	-0.85% (inactive)
CCc1cccc(NC(=O)COC(=O)C2CCN(c3ccc(C(F)(F)F)cn3)CC2)c1	3.82% (inactive)
Cc1cc(Nc2ccccc2)n(CCC#N)n1	-2.37% (inactive)
C=CCn1c(SCc2ccc(C(=O)NCCO)cc2)nc2ccccc2c1=O	2.26% (inactive)
COc1ccc(/C=N/NC(=O)CNC(=O)c2ccc(S(=O)(=O)N3CCCC3)cc2)c(OC)c1	0.14% (inactive)
COc1ccc(/C=C2\SC(=S)N(CCCC(=O)NC3CCCC3)C2=O)cc1OC	3.46% (inactive)
Cc1cccc2cc(CN(Cc3cccs3)C(=S)NCc3ccco3)c(=O)[nH]c12	16.9% (active)
CCCc1ccc(OCC(=O)NNC(=S)NC(=O)c2ccco2)cc1	18.6% (active)
CC(Sc1nnnn1C)C(=O)NC(=O)NC1CCCCC1 (stereo not given)	10.8% (inactive)

Compound	inhibition
O=C(N/N=C\C1CC=CCC1)c1ccc(Br)o1 (stereo not given)	2.42% (inactive)
O=[N+]([O-])/C=C/c1ccc2c(ccn2Cc2ccccc2)c1	18.3% (active)
O=C(N=C1SC2CS(=O)(=O)CC2N1c1cc(Cl)ccc1Cl)C1CC1 (stereo not given)	18.9% (active)
O=C(O)c1ccccc1C(=O)NC1=NN(c2ccccc2)CC1	2.04% (inactive)
Cc1noc(C)c1S(=O)(=O)NCCc1ccc(S(N)(=O)=O)cc1	-1.43% (inactive)
O=S(=O)(NN=C1CCCCCCC1)c1ccc(Br)cc1	-0.57% (inactive)
CCn1c(SCC(=O)N/N=C/C=C/c2ccccc2[N+](=O)[O-])nnc1-c1ccccc1	-0.35% (inactive)
COc1cc(S(=O)(=O)Nc2ncn[nH]2)ccc1Cl	-0.04% (inactive)
Cc1ccc(C)c(Cn2nnc3c(=O)[nH]c(C(=O)Nc4ccc(F)cc4)nc32)c1	46.5% (active)
O=C(COc1ccccc1Cl)N1N=C(c2cccs2)CC1c1ccco1 (stereo not given)	7.67% (inactive)
N#Cc1c(Cl)nc(-c2cccnc2)nc1-c1ccccc1	-1.04% (inactive)
COc1cc(C(C(=O)NC2CCCC2)N(Cc2ccccc2)C(=O)c2snc(C(N)=O)c2N)ccc1O (stereo not given)	-0.55% (inactive)
Cc1ccnc(NC(=O)c2ccc(Cl)c([N+](=O)[O-])c2)c1	-0.42% (inactive)
Cc1cc(N2C(=O)C(=O)/C(=C(/O)c3ccccc3)C2c2cccc(Br)c2)no1 (stereo not given)	-4.18% (inactive)
Cc1c(Cl)c([N+](=O)[O-])nn1CC(=O)NCC1CCCO1 (stereo not given)	-3.7% (inactive)
CC(C)CCSc1ncnc2c1oc1nc3c(cc12)COC(C)(C)C3	-3.04% (inactive)
O=C(NNC(=O)C(O)c1ccccc1)NC1CCCCC1 (stereo not given)	-1.2% (inactive)
C=CCOc1cccc(C2C(C(=O)c3ccc(C)o3)=C(O)C(=O)N2CCCn2ccnc2)c1 (stereo not given)	17.4% (active)
CC1(C)O[C@@H]2[C@H](O1)[C@@H](CO)O[C@H]2n1c(N2CCCCC2)nc2c(N)ncnc21	-3.13% (inactive)
Cc1cc(Nc2ccccc2)n(C(=O)c2ccc(N)cc2)n1	22.3% (active)
O=C1c2cccc(OCC(=O)N3N=C(c4cccs4)CC3c3ccc(F)cc3)c2CCN1Cc1ccccc1 (stereo not given)	21% (active)
COc1ccc(C(=NN)c2ccc(OC)cc2)cc1	-2.58% (inactive)
COc1ccc(-c2nn(-c3ccccc3)cc2/C=C\C(=O)Nc2ccc(C(=O)O)cc2)cc1	23.8% (active)

Compound	inhibition
N#Cc1ccccc1S(=O)(=O)N1CCN(Cc2c(O)ccc3ccccc23)CC1	0.2% (inactive)
CCC(=O)NC(=Nc1nc2ccccc2s1)NC(=O)CC	-4.21% (inactive)
COc1ccc(N2C(=O)C(CC(=O)Nc3ccccc3)N(Cc3ccc(OC)c(OC)c3)C2=O)cc1 (stereo not given)	-2.83% (inactive)
O=S(=O)(c1ccc(F)cc1)n1ccc(-c2cnc(-c3ccccc3)s2)n1	5.23% (inactive)
CCCOc1ccc(C2c3c(oc4cc(C)c(C)cc4c3=O)C(=O)N2CCCN2CCOCC2)cc1 (stereo not given)	3.82% (inactive)
CCN(CC)c1ccc(NC(=O)CN2C(=O)NC3(CCc4ccccc43)C2=O)cc1 (stereo not given)	3.2% (inactive)
CN(C(=O)CSc1nnc(-c2n[nH]c3ccccc23)o1)c1ccccc1	-3.45% (inactive)
CCc1ccc(CNC(=O)C2CC(=O)N(CCc3ccc(C)cc3)C2)cc1 (stereo not given)	-3.41% (inactive)
NC(N)=N/N=C/c1ccc(OCc2ccc(Cl)cc2Cl)cc1	37.2% (active)
N#Cc1c(-c2ccccc2)nc(SCc2ccc([N+](=O)[O-])cc2)[nH]c1=O	9.45% (inactive)
C#CCOCCOCCOCCNc1nc(N2CCN(C(=O)CCCCCCCCCCNC(=O)[C@H](CCCCN)n3cc(C)nn3)CC2)nc(N2CCN(C(=O)CCCCCCCCCCNC(=O)[C@H](CO)n3cc(CCCSC)nn3)CC2)n1	64.8% (active)
COc1cc(C2C(C(=O)c3ccco3)=C(O)C(=O)N2c2cc(C)on2)ccc1OCc1ccccc1 (stereo not given)	13.9% (inactive)
COc1ccc(NC(=O)CSc2nnc(-c3ccccc3F)n2C2CC2)cc1S(N)(=O)=O	-2.33% (inactive)
COc1ccc(N(CC(=O)N/N=C/c2cccc3c2OCCO3)S(=O)(=O)c2ccc(NC(C)=O)cc2)cc1	4.91% (inactive)
Cc1nc(Cl)cc(N/N=C/c2ccccc2)n1	-6.15% (inactive)
O=C(N/N=C/C=C/c1ccco1)c1cccs1	-2.08% (inactive)
CC(C)Oc1ccc(CC(=O)NNC(=S)Nc2ccc(Br)cc2)cc1	6.13% (inactive)
COc1cc(C(C)=O)ccc1OC(C)C(=O)Nc1ccc(S(=O)(=O)N2CCCC2)cc1 (stereo not given)	-2.63% (inactive)
C=CCn1c(=NC(=O)c2cccs2)sc2cc(NC(C)=O)ccc21	14.5% (inactive)
CCOC(=O)N1CCN(C(c2cccnc2)c2ccc3cccnc3c2O)CC1 (stereo not given)	3.71% (inactive)
Cc1ccc(-c2nn(-c3ccccc3)cc2C(=O)NC2CCC(O)CC2)cc1 (stereo not given)	-2.02% (inactive)

— PubChem BioAssay AID2235 (The Scripps Research Institute Molecular Screening Center, 2010)
